# Screening data as filed in PubChem.
# Tau FP inhib = inhibitors of human tau fibril formation. P10636. K18 P301L tau heparin fibrillization, Alexa594 FP, 6 h. Potency, µM (doses to about 57.7 µM), most hits filed as inhibitors. 0.39% of 280,000 active. AID 1468; also: nearly all actives have a fitted effect of over 55% in size
# Target sequence (P10636 561-689 P618L limits assumed): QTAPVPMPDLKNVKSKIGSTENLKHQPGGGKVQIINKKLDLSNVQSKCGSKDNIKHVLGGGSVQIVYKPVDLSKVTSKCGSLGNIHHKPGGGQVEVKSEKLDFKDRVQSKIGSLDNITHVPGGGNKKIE
#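 K18 P301L tau (15 uM unlabeled/0.24 uM Alexa 594-labeled, final) + compound + heparin 20 uM final; 100 mM NaOAc pH 7; 6 hr 37 C; ThT 30 uM final added, 1 hr RT; FP ex 555/em 632 nm.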
# Tau ThT inhib = blocks human tau fibril formation measured by thioflavin T; 2.1% of 270,000 active; recombinant tau K18 P301L, heparin-induced fibrillization, ThT fluorescence; Potency, µM (highest dose often 57.4 µM), actives largely listed as inhibitors; also: nearly all actives have a fitted effect of over 55% in size
#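 Fibril formation assay: tau K18 P301L at 15 uM with trace Alexa 594 label, heparin inducer 20 uM, pH 7 sodium acetate buffer, 37 C for 6 hr; endpoint ThT signal.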
# TRb SRC2 PPI = inhibitors of human thyroid hormone receptor beta-SRC2 interaction. Potency, µM (highest dose often 106 µM), hits mostly inhibitors. TRbeta-SRC2 peptide binding, fluorescence polarization; receptor liganded with 1 µM T3. P10828. 0.065% of 280,000 active; also: nearly all actives have a fitted effect of over 50% in size
#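 Fluorescence polarization of 20 nM Texas Red SRC2 peptide (20-aa NR interaction domain) bound to 0.6 uM human TRb ligand-binding domain, with 1 uM T3, after 5 hr at ambient temperature; inhibition seen as decreased polarization.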
# TexasRed fluor = Texas Red fluorescence interference in TRb-SRC2 counter-screen | TRb/SRC2 Texas Red total fluorescence interference | Potency, µM (doses to about 106 µM) | 0.29% of 280,000 active | AID 1479; active = well fitted curve in either direction with a large enough effect; inconclusive = small, poorly fitted or top-dose-only effect
#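 Human TRb ligand-binding domain at 0.6 uM with 20 nM Texas Red SRC2 peptide in Tris buffer containing 1 uM T3 and 5% DMSO, incubated with compound 5 h at ambient temperature. Total fluorescence (555/632 nm) calculated as parallel + 2 × perpendicular.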
# Tau fluor counter = counter-screen for tau fibril formation inhibitors; tau K18 P301L (four-repeat tau fragment) Alexa594 fluorescence, heparin fibrillization; Potency, µM (top dose mostly 57.7 µM); 0.93% of 280,000 active; AID 1463; also: nearly all actives have a fitted effect of over 55% in size
#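 Human K18 P301L tau (15 uM unlabeled plus 0.24 uM Alexa 594-labeled, final) in 100 mM sodium acetate pH 7 was mixed with compound and 20 uM heparin and incubated 6 hr at 37 C.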
# GoLoco inh red = RGS12 GoLoco-Gai1 interaction inhibition. 0.44% of 230,000 active. Potency, µM (series often up to 61.6 µM), hits mostly inhibitors. Gai1:RGS12 GoLoco peptide FP, rhodamine, 10 min. P63096; active = well fitted inhibition curve with a large enough effect, not every such curve was filed as active; inactive = no such curve, though single readings can be large or run the other way; also: nearly all actives have a fitted effect of over 30% in size
# Target sequence (P63096 whole entry, looked up): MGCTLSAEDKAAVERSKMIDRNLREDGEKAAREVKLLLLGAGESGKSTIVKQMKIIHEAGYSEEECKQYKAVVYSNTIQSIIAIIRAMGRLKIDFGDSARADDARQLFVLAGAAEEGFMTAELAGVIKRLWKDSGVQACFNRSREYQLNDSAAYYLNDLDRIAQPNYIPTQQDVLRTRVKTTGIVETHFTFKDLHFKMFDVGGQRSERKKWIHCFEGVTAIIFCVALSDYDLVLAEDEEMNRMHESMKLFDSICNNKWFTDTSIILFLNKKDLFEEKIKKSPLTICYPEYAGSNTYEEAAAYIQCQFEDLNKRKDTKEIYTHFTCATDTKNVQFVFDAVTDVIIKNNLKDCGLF
# Numbers stand for hits; . = inactive; ? = inconclusive; / = no result given; [ ] = dose if it differs, or a comment. Hits are enriched below; roughly 3.2% of the tested compounds scored in any of these assays. Unless noted, calls follow the shape of the dose curve; as a rule, active = well fitted curve in the direction sought with a large enough effect; inconclusive = small, poorly fitted or top-dose-only effect, or another doubt; inactive = no such curve, though single readings can be large; an effect the other way counts as inactive or inconclusive.
SMILES,Tau FP inhib,Tau ThT inhib,TRb SRC2 PPI,TexasRed fluor,Tau fluor counter,GoLoco inh red
CCOC(=O)C1=C(O)c2ccccc2C(=O)/C1=C\c1ccc(C)cc1,?,14µM,.,.,.,.
CC(=O)Nc1cccc(NC(=O)CSc2nccn2C2CCCC2)c1,.,.,.,.,.,/
Clc1cccc(CSc2nncn3c2cc2sccc23)c1,?,?,.,.,?,/
COCCN1C(=O)/C(=C/c2ccc(N3CCCC3)cc2C)SC1=S,?,7.08µM,.,.,.,.
CCOc1cc(/C=N/Nc2ccc(C(=O)O)cc2)ccc1OC(=O)c1ccccc1C,?,/,.,.,0.71µM[quencher],.
Cc1cccc(OCCNc2cc(N3CCOCC3)ccc2[N+](=O)[O-])c1,.,7.9µM,.,.,?,.
NC(=O)C1CCN(C2=C(NS(=O)(=O)c3ccccc3)C(=O)c3ccccc3C2=O)CC1,.,?,.,.,.,.
O=[N+]([O-])c1ccc(/C=C/C2=NN(c3ccccc3)C(c3ccco3)C2)o1 (configuration not stated),.,7.94µM,?,.,?,.
Cc1ccc(NC(=O)Cn2c(=O)n(Cc3nc(-c4ccccc4)no3)c(=O)c3ccccc32)c(C)c1,?,.,.,.,.,/
O=C(CSc1ccc(-c2cccnc2)nn1)c1ccc([N+](=O)[O-])cc1,.,14.1µM,.,.,?,.
CC1=NOC(=O)/C1=C/c1ccc(N(C)C)cc1,.,?,.,.,.,/
COc1ccc2c(c1)Cc1sc(NC(=O)c3ccco3)nc1-2,.,?,.,.,?,.
CCOc1ccccc1NC(=O)c1sc2nc(-c3ccc(OC)cc3)ccc2c1N,.,?,.,.,3.5µM[quencher],/
CC(C)c1cnc2c(c1SCC(=O)Nc1ccc(OC(F)(F)F)cc1)c(=O)n(C)c(=O)n2C,?,.,.,.,.,/
Cn1cccc1/C=C1\SC(=S)N(NC(=O)c2ccccc2Cl)C1=O,.,11.2µM,.,.,.,.
COc1ccc(OC)c(Nc2ccc(Nc3cc(OC)ccc3OC)nn2)c1,?,?,.,.,12.6µM[quencher],.
O=[N+]([O-])c1cc(C(F)(F)F)cc([N+](=O)[O-])c1NN=C1CCCCC1,?,13µM,.,.,?,.
O=C(CSc1ccc(-c2ccncc2)nn1)c1ccccc1,.,.,.,.,.,.
Nc1nc(Sc2ccc([N+](=O)[O-])c3nonc23)c2[nH]cnc2n1,/,/,/,/,/,1.6µM
COC(=O)c1ccc(OS(=O)(=O)c2ccc(NC(C)=O)cc2)cc1,.,.,.,.,.,.
CCOc1ccc(Nc2nc(N)c(C(=O)c3ccccc3Cl)s2)cc1,.,?,.,.,16µM[quencher],/
Cc1ccsc1C1NC(=O)c2c(sc3c2CCCC3)N1 (configuration not stated),?,3.16µM,.,.,.,.
COC(=O)c1ccccc1NC(=O)CSc1nc(C)cc(C)n1,.,.,.,.,.,.
O=C(COc1ccccc1)Nc1ccc(S(=O)(=O)Nc2ncccn2)cc1,.,.,.,.,.,.
CCc1cc(=O)[nH]c(SCc2nc(-c3cccc(Cl)c3)no2)n1,.,?,.,.,.,/
SMILES,Tau FP inhib,Tau ThT inhib,TRb SRC2 PPI,TexasRed fluor,Tau fluor counter,GoLoco inh red
N#C/C(=C(/O)c1ccc([N+](=O)[O-])o1)c1nc2ccccc2[nH]1,.,7.1µM,.,.,?,.
CCOC(=O)c1ccc(NS(=O)(=O)c2cc(-c3onc(C)c3C)ccc2C)cc1,?,.,.,.,.,/
O=C(NNc1ccc(C(F)(F)F)cc1[N+](=O)[O-])c1ccc(NS(=O)(=O)c2ccc(F)cc2)cc1,?,14µM,.,.,11µM[quencher],.
CC1(C)Cc2c(c(N3CCOCC3)nc3snc(N)c23)CO1,?,12.6µM,.,.,.,.
COC(=O)c1cc(NC(=S)NCc2ccc(Cl)cc2)cc(C(=O)OC)c1,18µM,.,.,.,14µM[quencher],.
CCOC(=O)CN1C(=O)C(O)(CC(=O)c2cc(OC)ccc2OC)c2ccccc21 (configuration not stated),.,.,.,.,.,/
COc1cc(OC)cc(-c2nnc3n2N=C(c2ccccc2OC)CS3)c1,/,/,.,.,/,/
CC(=Nc1ccc(O)cc1)c1sc2ccccc2c1O,.,4.5µM,.,.,?,.
COc1ccc2c(c1)[N+](=O)C(/C(C)=N/NC(N)=S)=C(C)[N+]2=O,/,/,/,/,/,.[14.2 µM]
COC(=O)c1ccccc1NC1=C/C(=N\S(=O)(=O)c2cccs2)c2ccccc2C1=O,.,?,?,.,?,.
CC(C)NC(=O)c1sc2nc3c(c(-c4cccs4)c2c1N)CN(C)CC3,.,?,.,.,.,.
CC(=O)Nc1ccc(S(=O)(=O)Oc2ccc(/C=N/NC(=O)c3ccc(Cl)cc3)cc2)cc1,12.6µM,?,.,.,?,.
S=C(NCc1ccc(Cl)c(Cl)c1)Nc1ccc2c(c1)OCO2,?,?,.,.,16µM[quencher],.
CC(C)O.CC(C)O.CC(C)O.CC(C)O.[Ti],/,/,.,.,/,/
Cc1cc(N(CCO)CCO)ccc1N=Nc1cc(F)ccc1F,.,10µM,.,.,?,.
CCOc1ccccc1CNC(=O)c1ccc2nc(CCc3ccccc3)oc2c1,.,?,.,.,.,/
COc1ccc(S(=O)(=O)Nc2ccccc2-c2nnn(CC(=O)Nc3ccccc3OC)n2)cc1,?,.,.,.,?,.
